# Measurements as given in PubChem BioAssay (NCATS).
# Results filed as inconclusive are left out. A call without a number means that no potency is given here. Active and inactive are the calls of the source. Unless noted, calls come from the whole dose curve; as a rule, active = well fitted curve in the direction sought with a large enough effect; inconclusive = small, poorly fitted or top-dose-only effect, or another doubt; inactive = no such curve, though single readings can be large; an effect the other way counts as inactive or inconclusive.
# Tests used:
# [1] = Confirmation and Secondary Assay for Modulators of Hemoglobin Beta Chain Splicing at IVS2 705 locus (AID 930);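 note: HeLa cells stably expressing the EGFP-705 splicing reporter; GFP fluorescence per well restored by corrected splicing of the IVS2-705 intron in EGFP; series mostly up to about 46 µM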
# Method in brief: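 First, HeLa EGFP-705 cells are seeded at 500/well in Optimem with 2% FCS and left overnight. Next, compound or DMSO is added for 2 days. Finally wells are laser-scanned and total peak GFP intensity scored.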
# [2] = MultiTox-Fluor Cytotoxicity Assay - LYMP1-001 - Dead Cells (AID 946); note: potency is the fitted concentration of half-maximal effect
# Method in brief: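 Cytotoxicity as increased dead-cell protease fluorescence (bis-AAF-R110, 485/520 nm), read 60 min after MultiTox-Fluor reagent. Human lymphoblastoid line exposed 16 h; Hill-fitted AC50, with DMSO as 0% and 15 uM tetraoctylammonium bromide as 100%.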
# [3] = MultiTox-Fluor Cytotoxicity Assay - LYMP1-001 - Live Cells (AID 947); note: potency is the fitted concentration of half-maximal effect
# [4] = Cell Viability - LYMP1-002 - Assay at 16 hr (AID 948); note: potency is the fitted concentration of half-maximal effect
# Method in brief: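 Seed 2500 LYMP1-002 cells per well in complete medium and hold 5 hr at 37 C. Add compound across a concentration series and incubate 16 hr at 37 C. Add CellTiter-Glo, wait 30 min at room temperature, read luminescence.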
# [5] = molecular target: Pyruvate kinase (Leishmania mexicana) (UniProt Q27686); experiment: qHTS Validation Assay for Inhibitors of Leishmania Mexicana Pyruvate Kinase (AID 945)
# Sequence of Pyruvate kinase (Leishmania mexicana) (Q27686 2-499 E452W): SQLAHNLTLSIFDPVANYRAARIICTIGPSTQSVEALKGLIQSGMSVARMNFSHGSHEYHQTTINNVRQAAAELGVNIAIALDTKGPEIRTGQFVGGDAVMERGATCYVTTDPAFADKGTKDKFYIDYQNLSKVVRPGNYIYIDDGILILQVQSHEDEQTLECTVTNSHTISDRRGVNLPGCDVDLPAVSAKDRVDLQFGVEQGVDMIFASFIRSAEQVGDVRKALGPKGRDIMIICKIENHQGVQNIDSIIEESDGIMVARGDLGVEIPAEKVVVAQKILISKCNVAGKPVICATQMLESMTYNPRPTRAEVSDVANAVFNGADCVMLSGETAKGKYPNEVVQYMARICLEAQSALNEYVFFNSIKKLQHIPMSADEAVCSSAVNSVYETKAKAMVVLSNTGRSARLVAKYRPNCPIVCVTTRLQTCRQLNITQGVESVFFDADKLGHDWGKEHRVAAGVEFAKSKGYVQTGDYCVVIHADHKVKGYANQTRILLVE
# Method in brief: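 qHTS eight-point titrations against 0.2 nM LmPYK (E451W) in imidazole buffer pH 7.2 with 0.5 mM PEP, 0.1 mM ADP; 1 h, room temperature. Readout: PKLight luminescence, normalized to neutral DMSO wells.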
# [6] = molecular target: Pyruvate kinase PKM (Homo sapiens) (UniProt P14618); experiment: qHTS Assay for Activators of Human Muscle Pyruvate Kinase (AID 954; active = well fitted curve in the direction sought with a large enough effect, not every such curve was filed as active)
# Sequence of Pyruvate kinase PKM (Homo sapiens) (P14618 whole entry, looked up): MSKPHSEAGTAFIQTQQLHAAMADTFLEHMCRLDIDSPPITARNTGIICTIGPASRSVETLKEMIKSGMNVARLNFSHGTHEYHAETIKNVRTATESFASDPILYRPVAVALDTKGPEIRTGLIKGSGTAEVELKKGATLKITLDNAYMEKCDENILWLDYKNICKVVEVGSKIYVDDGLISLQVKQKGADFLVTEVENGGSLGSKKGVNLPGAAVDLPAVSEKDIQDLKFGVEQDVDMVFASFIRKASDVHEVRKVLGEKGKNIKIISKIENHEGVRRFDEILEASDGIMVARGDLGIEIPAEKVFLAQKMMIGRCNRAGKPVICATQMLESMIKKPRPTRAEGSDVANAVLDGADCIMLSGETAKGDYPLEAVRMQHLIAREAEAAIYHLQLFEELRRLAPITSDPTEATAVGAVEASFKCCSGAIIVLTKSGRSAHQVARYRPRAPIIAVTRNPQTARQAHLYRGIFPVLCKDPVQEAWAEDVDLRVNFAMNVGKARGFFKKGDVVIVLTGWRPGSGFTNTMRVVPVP
# Method in brief: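 Human PKM2 activity is measured as ATP generation, detected by luciferase-coupled luminescence. The enzyme (0.1 nM) acts on 0.5 mM PEP and 0.1 mM ADP for 1 h at ambient temperature; data are normalized to uninhibited and full-inhibition wells.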
# [7] = MultiTox-Fluor Cytotoxicity Assay - LYMP1-002 - Live Cells (AID 955);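 note: cells exposed to compound for 16 hours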
# Method in brief: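 Read-out is live-cell protease activity (cell-permeant GF-AFC substrate, fluorescence Ex/Em=405/510), where a decrease indicates acute toxicity. Human lymphoblastoid cells were treated 16 hours at 37 C in a concentration series, and AC50 values came from standard Hill modelling.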
# [8] = molecular target: Muscarinic acetylcholine receptor M1 (Rattus norvegicus) (UniProt P08482); experiment: qHTS Assay for Antagonists of Acetylcholine Muscarinic M1 Receptor: Kinetic Measurement of Intracellular Calcium Response (AID 943); note: nearly all actives have a fitted effect of over 75% in size; note: potency is the fitted concentration of half-maximal effect
# Sequence of Muscarinic acetylcholine receptor M1 (Rattus norvegicus) (P08482 whole entry, looked up): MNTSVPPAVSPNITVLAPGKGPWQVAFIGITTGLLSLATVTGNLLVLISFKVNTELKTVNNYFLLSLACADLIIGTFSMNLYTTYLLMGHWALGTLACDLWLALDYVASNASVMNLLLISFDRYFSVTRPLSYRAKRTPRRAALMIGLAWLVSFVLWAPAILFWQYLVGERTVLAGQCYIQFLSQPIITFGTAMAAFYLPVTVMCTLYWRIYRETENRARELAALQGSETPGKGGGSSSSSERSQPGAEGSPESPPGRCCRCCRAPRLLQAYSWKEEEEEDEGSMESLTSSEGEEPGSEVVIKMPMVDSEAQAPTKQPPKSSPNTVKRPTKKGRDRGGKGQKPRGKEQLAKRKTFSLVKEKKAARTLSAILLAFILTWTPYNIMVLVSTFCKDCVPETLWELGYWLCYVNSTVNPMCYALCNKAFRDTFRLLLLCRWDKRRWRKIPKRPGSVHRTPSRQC
# Method in brief: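 Rat M1-CHO cells, 2000/well, overnight → Fluo-4 no-wash dye with probenecid, 1 h 37C → compound 10 min, room temp → basal read 6 s → carbachol EC80 (100 nM) → 4 min kinetic read; peak/basal.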
# [9] = molecular target: Muscarinic acetylcholine receptor M1 (Rattus norvegicus) (UniProt P08482); experiment: qHTS Assay for Antagonists of Acetylcholine Muscarinic M1 Receptor: Measurement of IP-One Response (AID 944); note: nearly all actives have a fitted effect of over 75% in size; note: potency is the fitted concentration of half-maximal effect
# Method in brief: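 M1-CHO (rat), 2000 cells/well, overnight recovery; cpd 10 min; carbachol EC80 (200 nM), 30 min, HEPES buffer + 50 mM LiCl pH 7.4; IP-One HTRF, Ex 337, Em 620/665 nm.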
structure (smiles),measurement,setting,value
CC1(C)OC(=O)NC1=O,Potency,[1],inactive
O=C1NS(=O)(=O)c2ccccc21,Potency,[1],inactive
CCN(CC)C(C)CN1c2ccccc2Sc2ccccc21 (stereo unspecified),Potency,[1],inactive
Cc1c(O)cccc1C(=O)N[C@@H](CSc1ccccc1)[C@H](O)CN1C[C@H]2CCCC[C@H]2C[C@H]1C(=O)NC(C)(C)C,Potency,[2],31.6 µM (active)
same,Potency,[3],39.8 µM (active)
same,Potency,[4],50.1 µM (active)
CN1CCOC(c2ccccc2)c2ccccc2C1 (stereo unspecified),Potency,[1],inactive
CN(C)CCCN1c2ccccc2Sc2ccc(Cl)cc21,Potency,[1],inactive
same,outcome,[5],inactive
same,outcome,[6],inactive
Nc1ccc(S(=O)(=O)Nc2nccs2)cc1,Potency,[1],inactive
same,Potency,[2],inactive
same,Potency,[3],inactive
same,Potency,[4],inactive
same,outcome,[7],inactive
CC(C)(C(=O)O)c1ccc(C(O)CCCN2CCC(C(O)(c3ccccc3)c3ccccc3)CC2)cc1 (stereo unspecified),Potency,[1],inactive
Nc1cc(=O)[nH]c(N)n1,Potency,[8],inactive
same,Potency,[9],inactive
same,outcome,[5],inactive
same,outcome,[6],inactive
C#CCN(C)Cc1ccccc1,Potency,[8],inactive
same,Potency,[9],inactive
same,outcome,[5],inactive
same,outcome,[6],inactive
CCCCCCCCCCCCCCCCCCOCC(O)CO (stereo unspecified),Potency,[1],inactive
CCCn1cnc2c1c(=O)n(CCCCC(C)=O)c(=O)n2C,Potency,[8],inactive
same,Potency,[9],inactive
same,outcome,[5],inactive
same,outcome,[6],inactive
C=Cc1c(C)c2cc3[nH]c(cc4nc(cc5nc(cc1[nH]2)C(C)=C5CCC(=O)O)C(CCC(=O)O)=C4C)c(C)c3C=C,Potency,[1],inactive
same,Potency,[8],inactive
same,Potency,[9],inactive
same,outcome,[5],inactive
same,outcome,[6],inactive
Cc1c(Cl)cccc1Nc1ccccc1C(=O)O,Potency,[1],inactive
CC(CN(C)C)CN1c2ccccc2CCc2ccccc21 (stereo unspecified),Potency,[1],inactive
CNCC(O)c1ccc(O)c(O)c1 (stereo unspecified),Potency,[1],inactive
NC(N)=NCCC[C@H](N)C(=O)O,Potency,[9],inactive
same,outcome,[5],inactive
same,outcome,[6],inactive
CC1=C(CC(=O)O)c2cc(F)ccc2/C1=C\c1ccc(S(C)(=O)=O)cc1,Potency,[9],inactive
same,outcome,[5],inactive
same,outcome,[6],inactive
CN(C)CCOC(C)(c1ccccc1)c1ccccn1 (stereo unspecified),Potency,[1],inactive
C[C@]12CC[C@@H]3c4ccc(O)cc4CC[C@H]3[C@@H]1CCC2=O,outcome,[5],inactive
same,outcome,[6],inactive
CCN(CC)CCOC(=O)C1(C2CCCCC2)CCCCC1,Potency,[1],inactive
same,outcome,[5],inactive
same,outcome,[6],inactive
CCN(CC)CCNC(=O)c1cc(Cl)c(N)cc1OC,Potency,[1],inactive
same,Potency,[9],inactive
same,outcome,[5],inactive
same,outcome,[6],inactive
O=C(O)c1ccccc1O,Potency,[1],inactive
CC1=C(CC(=O)O)c2cc(F)ccc2/C1=C\c1ccc(S(C)=O)cc1 (stereo unspecified),Potency,[1],inactive
same,outcome,[5],inactive
same,outcome,[6],inactive
CC(C)NC[C@H](O)c1ccc(O)c(O)c1,outcome,[5],inactive
same,outcome,[6],inactive
COC(=O)C1=C(C)NC(C)=C(C(=O)OC)C1c1ccccc1[N+](=O)[O-],Potency,[1],inactive
same,outcome,[5],inactive
same,outcome,[6],inactive
c1ccc2c(CC3=NCCN3)cccc2c1,Potency,[1],inactive
CN(C)CCC=C1c2ccccc2CCc2ccccc21,Potency,[1],inactive
same,outcome,[5],inactive
same,Potency,[3],inactive
same,Potency,[4],inactive
same,outcome,[6],inactive
same,outcome,[7],inactive
Cc1ccc(C(C)C)cc2c(C)ccc1-2,Potency,[1],inactive
N=c1c[n+](N2CCOCC2)[n-]o1,Potency,[9],inactive
same,outcome,[5],inactive
same,outcome,[6],inactive
CN(C)CCCN1c2ccccc2CCc2ccccc21,outcome,[5],inactive
same,outcome,[6],inactive
OCCN1CCN(CCCN2c3ccccc3Sc3ccc(Cl)cc32)CC1,Potency,[1],inactive
same,outcome,[5],inactive
same,outcome,[6],inactive
COc1ccc(Cl)cc1C(=O)NCCc1ccc(S(=O)(=O)NC(=O)NC2CCCCC2)cc1,Potency,[1],inactive
same,Potency,[9],inactive
same,outcome,[5],inactive
same,outcome,[6],inactive
Cc1cc(N)c2ccccc2[n+]1CCCCCCCCCC[n+]1c(C)cc(N)c2ccccc21,Potency,[1],inactive
same,Potency,[8],1.78 µM (active)
same,Potency,[9],2.24 µM (active)
same,outcome,[5],inactive
same,outcome,[6],inactive
NC1CCN(c2cccc(Cl)n2)CC1,outcome,[5],inactive
same,outcome,[6],inactive
O=C(Oc1ccccc1C(=O)O)c1ccccc1O,Potency,[1],inactive
OCc1cc(C(O)CNCCCCCCOCCCCc2ccccc2)ccc1O (stereo unspecified),Potency,[9],inactive
same,outcome,[5],inactive
same,outcome,[6],inactive
CNCCC(Oc1ccc(C(F)(F)F)cc1)c1ccccc1 (stereo unspecified),Potency,[1],inactive
CC(C)C(=O)c1c(C(C)C)nn2ccccc12,Potency,[8],inactive
same,Potency,[9],inactive
same,outcome,[5],inactive
same,outcome,[6],inactive
CC(=O)OCC(=O)[C@@]1(O)CC[C@H]2[C@@H]3CCC4=CC(=O)CC[C@]4(C)[C@H]3C(=O)C[C@@]21C,outcome,[5],inactive
same,outcome,[6],inactive
CNCCCC1c2ccccc2C=Cc2ccccc21,Potency,[9],0.398 µM (active)
same,outcome,[5],inactive
same,outcome,[6],inactive
CCCCCCCCCCCCCCCC(=O)NCCO,Potency,[9],inactive
same,outcome,[5],inactive
same,outcome,[6],inactive
